The list is not random: actives were taken first. Their share in the collection is about 2.3%.
IDH1 R132H inh: qHTS for Inhibitors of mutant isocitrate dehydrogenase 1 (IDH1): qHTS; hit rate 0.093% among 390,000; IDH1-R132H enzyme, NADPH consumption, diaphorase/resazurin fluorescence; AID 602179, 2012; Isocitrate dehydrogenase [NADP] cytoplasmic (Homo sapiens), O75874; Potency, µM (top dose mostly 76.6 µM), actives largely listed as inhibitors; further: nearly all actives have a fitted effect of over 65% in size
Target sequence (O75874 whole entry R132H, stated change not applied): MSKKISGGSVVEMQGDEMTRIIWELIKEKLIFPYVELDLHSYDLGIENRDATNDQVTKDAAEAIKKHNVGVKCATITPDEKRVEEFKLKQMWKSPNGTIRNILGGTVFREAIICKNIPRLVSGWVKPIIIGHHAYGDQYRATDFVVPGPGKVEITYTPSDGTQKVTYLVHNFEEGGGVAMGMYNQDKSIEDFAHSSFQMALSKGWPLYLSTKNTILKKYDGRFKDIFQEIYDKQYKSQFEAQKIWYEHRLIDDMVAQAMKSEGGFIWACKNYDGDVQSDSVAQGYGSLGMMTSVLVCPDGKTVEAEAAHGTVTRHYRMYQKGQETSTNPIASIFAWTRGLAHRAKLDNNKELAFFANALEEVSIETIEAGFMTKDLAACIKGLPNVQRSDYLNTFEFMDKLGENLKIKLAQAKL
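IDH1-R132H (0.5 ug/mL dispensed) in pH 7.5 Tris buffer was preincubated 30 min with compound, then given a substrate mix of 0.016 mM NADPH and 2 mM alpha-KG for 80 min at room temperature; remaining NADPH was read by diaphorase/resazurin fluorescence.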
Giardia kill: Small Molecules that selectively kill Giardia lamblia: qHTS | Giardia lamblia trophozoite viability | activity change, % at 7.66 µM, hits read low | hit rate 0.15% among 340,000 | AID 540267, 2011; in the data active means activity change below about -80%; inconclusive means between about -30% and that limit;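 further: parasites exposed to compound for two days anaerobically before the ATP read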
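Viability, read as ATP luminescence: trophozoites at 100 cells/well, compound added, 48 hrs anaerobic at 37 deg C, then 15-30 min room-temperature development before reading.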
Apoferritin bind: qHTS Assay for Identification of Novel General Anesthetics | apoferritin/1-aminoanthracene competitive binding, fluorescence | Potency, µM (highest dose often 77.5 µM), most hits filed as inhibitors | AID 485281, 2010 | Ferritin light chain (Equus caballus), P02791 | hit rate 0.074% among 350,000; further: nearly all actives have a fitted effect of over 20% in size
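Horse-spleen apoferritin (10 uM) was mixed with 50% saturated 1-aminoanthracene in PBS, exposed to compounds for 10 min at room temperature, and read for fluorescence (ex 380 nm, em 535 nm). Competitive displacement was fitted with a four-parameter Hill equation.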
Nrf2 inh: Nrf2 qHTS screen for inhibitors. A549 ARE-Fluc reporter, luciferase luminescence, 18-24 h. Potency, µM (highest dose often 46 µM), usual class: inhibitors. hit rate 2.1% among 360,000; further: nearly all actives have a fitted effect of over 60% in size
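Two sequential reads on A549 ARE_Fluc cells exposed to compound for 18-24 h: a CellTiter-Fluor fluorescence read for viability, then a luciferase luminescence read for Nrf2/ARE activity.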
Nrf2 ARE act: qHTS of Nrf2 Activators. AREc32 ARE-luciferase reporter (MCF7-derived line), luminescence, 24 h. AID 624171, 2012. Potency, µM (series often up to 46.1 µM), most hits filed as activators. hit rate 0.31% among 410,000; further: nearly all actives have a fitted effect of over 65% in size
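Nrf2 activation is followed as ARE-luciferase induction in the AREc32 line after one day of compound treatment; luminescence is read with Steady-Glo.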
A549 viability: Nrf2 qHTS screen for inhibitors: counterscreen for cytotoxicity. A549 ARE-Fluc cells, CellTiter-Fluor viability, 18-24 h. Potency, µM (top dose mostly 46 µM), most hits filed as inhibitors. hit rate 0.16% among 390,000. AID 504648, 2011
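A549 ARE-Fluc cells in 5% FBS OPTI-MEM, 5000 cells/well, rested 2 h then exposed to compounds in concentration-response for 18-24 h at 37 °C. Viability by CellTiter-Fluor fluorescence (Ex 405/Em 525) after 30 min; luciferase luminescence (BugLite, 15 min, RT) read afterwards.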
Of the large screens only hits and unclear results are named; the others gave an inactive call. Unless noted, the call rests on the fitted dose curve; in most records, active means well fitted curve in the direction sought with a large enough effect; inconclusive means small, poorly fitted or top-dose-only effect, or another doubt; inactive means no such curve, though single readings can be large; an effect the other way counts as inactive or inconclusive.

CC(C)c1ccc(N(C(=O)c2snc(C(N)=O)c2N)C(C(=O)NCC2CCCO2)c2ccc(N(C)C)cc2)cc1 (stereo unspecified)	Nrf2 inh 18µM, A549 viability inconclusive
O=c1c2ccccc2sc2ccc(C#CC3(O)CCCCC3)cc12	Giardia kill inconclusive, Nrf2 inh 21µM (no result: Apoferritin bind)
Cc1ccccc1NC(=S)NCCSc1ccc(Cl)cc1	Nrf2 inh 23µM
Cc1cc2oc(=O)cc(-c3ccccc3)c2c(C)c1-c1ccc(O)cc1	Nrf2 inh 16µM
COc1ccc(CCNC(=O)CCCn2c(=O)c3cccn3c3ccc(F)cc32)cc1OC	Nrf2 inh inconclusive (no result: Giardia kill)
O=[N+]([O-])c1ccc(C[n+]2ccccc2)cc1	Nrf2 inh 21µM (no result: Apoferritin bind)
Cc1ccccc1C(=O)Nc1ccccc1C(=O)N/N=C\c1ccco1	Nrf2 ARE act inconclusive
c1ccc(-c2nc(-c3ccccn3)no2)cc1	Giardia kill inconclusive, Nrf2 inh inconclusive, Nrf2 ARE act inconclusive
Cc1c(C)c2cc(Cl)c(OCC(=O)Nc3ccccn3)cc2oc1=O	none (no result: Giardia kill, Apoferritin bind, Nrf2 inh, A549 viability)
CC(=O)Nc1cccc(C(=O)OCC(=O)NC(=O)C2CCCCC2)c1	none (no result: IDH1 R132H inh, Apoferritin bind, Nrf2 ARE act)
N#CC(c1ccc(Cl)cc1)c1ccc2c(C(F)(F)F)cc(C(F)(F)F)nc2n1 (stereo unspecified)	Apoferritin bind inconclusive, Nrf2 inh 1.5µM, A549 viability 5.8µM
CCOC(=O)C1=CC[C@]2(C)c3c(c4ccccc4n3C)C(=O)C1N2C	none (no result: Apoferritin bind)
Cc1ccc(CNC(=O)c2cc(COc3c(F)cccc3F)on2)s1	Apoferritin bind 12.6µM
CCCNS(=O)(=O)c1cccc(C(=O)NC2CCCc3ccccc32)c1 (stereo unspecified)	Apoferritin bind inconclusive, Nrf2 inh 16.4µM, A549 viability inconclusive
COc1ccccc1NC(=O)CCn1nc(-c2ccccc2)c2ccccc2c1=O	Nrf2 inh 23µM, A549 viability inconclusive (no result: IDH1 R132H inh, Giardia kill)
CN(C)S(=O)(=O)c1cccc(C(=O)NC2CCCc3ccccc32)c1 (stereo unspecified)	none
Cc1nn(Cc2ccc(Cl)cc2Cl)c(C)c1NC(=O)c1ccc(COc2cc(Cl)ccc2Cl)o1	Nrf2 inh 12µM
Cc1ccc(NC2=CC(=O)c3sc(C)nc3C2=O)cc1	none (no result: IDH1 R132H inh, Giardia kill, Nrf2 inh, Nrf2 ARE act, A549 viability)
CCOc1ccccc1C(=O)Nc1cc2c(cc1N1CCCCC1)n(C)c(=O)n2C	IDH1 R132H inh inconclusive, Nrf2 inh 23.1µM, A549 viability inconclusive (no result: Giardia kill)
CN1C2CCC1/C(=C\c1ccccc1)C(=O)/C2=C\c1ccccc1	Nrf2 inh 25.9µM, Nrf2 ARE act inconclusive, A549 viability inconclusive
COC(=O)c1c(-c2ccc(N(C)C)cc2)oc2c1C(OC)CCC2 (stereo unspecified)	none (no result: IDH1 R132H inh, Giardia kill, Apoferritin bind, Nrf2 inh, A549 viability)
Clc1cccc(Cl)c1/C=N\Nc1nccs1	Apoferritin bind inconclusive, Nrf2 ARE act 10µM
Cc1ccc(NC(=O)OCC(F)(F)C(F)F)cc1NC(=O)OCC(F)(F)C(F)F	Nrf2 inh 18µM (no result: A549 viability)
Cc1cccc(NC(=O)CN2C(=O)CSc3ccc(S(=O)(=O)N4CCCC4)cc32)c1C	none (no result: Giardia kill)
Cc1ccc(CNS(=O)(=O)c2ccc3c(c2)n(C)c(=O)n3C)cc1	Nrf2 inh 21µM
O=C(O)c1ccc(COc2ccc3ccccc3c2/C=C2/NC(=O)N(Cc3ccc(F)cc3)C2=O)cc1	Nrf2 inh 21µM
O=C(NC(=S)Nc1cccc2ncccc12)c1ccco1	none
COc1ccccc1N1CCN(C(=O)c2c(C)oc3ncn(C)c(=O)c23)CC1	Nrf2 inh inconclusive (no result: Giardia kill)
Cn1cccc1C(=O)NC(=O)COC(=O)CNC(=O)CNC(=O)c1ccc(Cl)cc1Cl	Nrf2 inh inconclusive
COc1ccc(N2CCN(C(=S)Nc3ccc(C)cc3)CC2)cc1	none
O=C(O)/C=C/c1cc(F)c(S(=O)(=O)N2CCN(S(=O)(=O)c3ccc4c(c3)OCCO4)CC2)cc1F	none (no result: IDH1 R132H inh, Giardia kill, Apoferritin bind, Nrf2 ARE act)
Cc1ccc(NC(=O)c2cc3c(s2)CCCC3)cc1S(=O)(=O)Nc1ccccc1Cl	Nrf2 inh 7.3µM
